Test results from PubChem BioAssay AID1159580 (chemical genetic matrix, 2015).
In all, about 5,500 compounds went through this assay and about 2,000 (36%) were called active. Another 18% or so got no clear call; they are omitted. Cut-off read from the data, not from the text of the source: active = normalized growth mostly below about 0.91 (no sharp cut-off); inconclusive = no clear call, values can overlap the other calls; inactive = mostly above about 0.92. Some of the results follow.

Test: chemical genetic growth profiling, strain panel (AID 1159580);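 note: tested at 20 µM; growth read once vehicle control cultures reached saturation at 30 °C; 1 = growth at the plate median or of vehicle wells; lower values mean less growth of the strain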
Settings: S. cerevisiae deletion strains, growth OD
[1] = locus YAL040C, strain CLN3, active compounds read low
[2] = locus YER002W, strain NOP16, active compounds read low
[3] = locus YGR229C, strain SMI1, active compounds read low
[4] = locus YNL175C, strain NOP13, active compounds read low
[5] = locus YNL197C, strain WHI3, active compounds read low
[6] = locus YNL224C, strain SQS1, active compounds read low
[7] = locus YOR083W, strain WHI5 (second series), active compounds read low

Measured: normalized growth

CC1(NCC(O)COc2cccc3[nH]ccc23)CCC(C(C)(C)NC(=O)CBr)CC1 (stereo unspecified)
inactive: [1] 1.04 | locus YCL061C, strain MRC1 (second series), active compounds read low 0.993 | locus YDR363W, strain ESC2, active compounds read low 1.03 | [2] 1.03 | locus YGR078C, strain PAC10, active compounds read low 1 | [3] 0.997 | locus YMR307W, strain GAS1, active compounds read low 0.99 | [4] 1.02 | [5] 1.02 | [6] 1.06 | locus YNL322C, strain KRE1, active compounds read low 0.973 | [7] 1.02 | locus YPL055C, strain LGE1, active compounds read low 0.968 | locus YPL241C, strain CIN2, active compounds read low 1

C=CCc1ccccc1OCC(O)CN[C@]1(C)CCC[C@H](C(C)(C)NC(=O)CBr)C1 (stereo partly specified)
inactive: [1] 1.01 | [2] 1.02 | [3] 1.01 | [4] 1.08 | [5] 1.03 | [6] 1.02 | [7] 1.09
